Source: PubChem BioAssay (NCATS)
Records with an inconclusive call do not appear. Where a call stands in place of a potency, no number is given. Calls of active or inactive are those of the source. Unless noted, calls come from the whole dose curve; as a rule, active = well fitted curve in the direction sought with a large enough effect; inconclusive = small, poorly fitted or top-dose-only effect, or another doubt; inactive = no such curve, though single readings can be large; an effect the other way counts as inactive or inconclusive.

What was measured:
[1] = S16 Schwann cell viability assay (CellTiter-Glo assay) (AID 624031);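 note: native untransfected S16 rat Schwann cells; cellular ATP luminescence as a viability measure; nearly all actives have a fitted effect of over 70% in size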
Procedure, shortened: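 Rat S16 Schwann cells without reporter constructs received compound or DMSO for 24 h at 37 °C under 5% CO2. Cellular ATP was then quantified by CellTiter-Glo luminescence, with vehicle wells defined as 0% activity and cell-free wells as reference.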

[2] = S16 Schwann cell PMP22 intronic element beta-lactamase assay (AID 624044; calls by dose curve; note: nearly all actives have a fitted effect of over 15% in size); conditions: S16 rat Schwann cells, PMP22 element beta-lactamase FRET, 24 h; ratio activity, negative = inhibition: at 38.3 µM (top of the series) unless noted
Procedure, shortened: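 Beta-lactamase reporter under a PMP22 intronic regulatory element in stable S16 rat Schwann cells; 24 h compound exposure. 460 nm blue signal normalized between DMSO (0%) and potassium clavulanate, with 535 nm FRET tracking viability; curves classed by r2 and response.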

AA1029 = assay: qHTS profiling for inhibitors of Plasmodium falciparum proliferation (AID 504749); note: nearly all actives have a fitted effect of over 60% in size; conditions: P. falciparum in erythrocytes, SYBR Green DNA, 72 h; series mostly up to 28.7 µM
Procedure, shortened: (§1)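 Quantitative HTS: compounds pinned into medium, infected erythrocytes added (0.3% parasitemia, 2.5% hematocrit), 72 h culture at 37 C under 5% CO2. Saponin/Triton lysis with SYBR Green I, overnight RT, then fluorescence read.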

CP191 = assay: as above; conditions: P. falciparum in erythrocytes, SYBR Green DNA, 72 h; series mostly up to 28.7 µM
Procedure, shortened: as §1

CP260 = assay: as above; conditions: P. falciparum in erythrocytes, SYBR Green DNA, 72 h; series mostly up to 28.7 µM
Procedure, shortened: as §1

CP291 = assay: as above; conditions: P. falciparum in erythrocytes, SYBR Green DNA, 72 h; series mostly up to 28.7 µM
Procedure, shortened: as §1

CP297 = assay: as above; conditions: P. falciparum in erythrocytes, SYBR Green DNA, 72 h; series mostly up to 28.7 µM
Procedure, shortened: as §1

CP315 = assay: as above; conditions: P. falciparum in erythrocytes, SYBR Green DNA, 72 h; series mostly up to 28.7 µM
Procedure, shortened: as §1

CP335 = assay: as above; conditions: P. falciparum in erythrocytes, SYBR Green DNA, 72 h; series mostly up to 12.8 µM
Procedure, shortened: as §1

DIV14 = assay: as above; conditions: P. falciparum in erythrocytes, SYBR Green DNA, 72 h; series mostly up to 28.7 µM
Procedure, shortened: as §1

DIV17 = assay: as above; conditions: P. falciparum in erythrocytes, SYBR Green DNA, 72 h; series mostly up to 28.7 µM
Procedure, shortened: as §1

ICS = assay: as above; conditions: P. falciparum in erythrocytes, SYBR Green DNA, 72 h; series mostly up to 28.7 µM
Procedure, shortened: as §1

JCK = assay: as above; conditions: P. falciparum in erythrocytes, SYBR Green DNA, 72 h; series mostly up to 28.7 µM
Procedure, shortened: as §1

N140 = assay: as above; conditions: P. falciparum in erythrocytes, SYBR Green DNA, 72 h; series mostly up to 28.7 µM
Procedure, shortened: as §1

TAB165 = assay: as above; conditions: P. falciparum in erythrocytes, SYBR Green DNA, 72 h; series mostly up to 28.7 µM
Procedure, shortened: as §1

[3] = Nrf2 qHTS screen for inhibitors: Validation (AID 493153; active = well fitted inhibition curve with a large enough effect in the main read-out, with a control signal flat, not every such curve was filed as active); conditions: viability change: measured here: cytotoxicity max response
Procedure, shortened: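 Concentration-response on A549 ARE_Fluc reporter cells exposed 18-24 h at 37 C, 5% CO2. Cytotoxicity read first by CellTiter-Fluor fluorescence (Ex 405/Em 525), then Nrf2 inhibition by BugLite luminescence after 15 min.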

[4] = qHTS Assay for Identification of Small Molecule Agonists for Thrombopoietin (TPO) Signaling Pathway (AID 917)
Procedure, shortened: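 Cell-based luciferase reporter screen. Mouse Ba/F3 line stably expressing human TPO receptor; IL-3 removed overnight before plating. Co-treatment with compound and EC50 TPO (26 pM), 24 hrs at 37 C, then luminescence.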

[5] = biological target: Cytochrome P450 1A2 (Homo sapiens) (UniProt P05177); assay: p450-cyp1a2 (AID 410; calls by dose curve; note: potency is the fitted concentration of half-maximal effect)
Sequence of Cytochrome P450 1A2 (Homo sapiens) (P05177 whole entry, looked up): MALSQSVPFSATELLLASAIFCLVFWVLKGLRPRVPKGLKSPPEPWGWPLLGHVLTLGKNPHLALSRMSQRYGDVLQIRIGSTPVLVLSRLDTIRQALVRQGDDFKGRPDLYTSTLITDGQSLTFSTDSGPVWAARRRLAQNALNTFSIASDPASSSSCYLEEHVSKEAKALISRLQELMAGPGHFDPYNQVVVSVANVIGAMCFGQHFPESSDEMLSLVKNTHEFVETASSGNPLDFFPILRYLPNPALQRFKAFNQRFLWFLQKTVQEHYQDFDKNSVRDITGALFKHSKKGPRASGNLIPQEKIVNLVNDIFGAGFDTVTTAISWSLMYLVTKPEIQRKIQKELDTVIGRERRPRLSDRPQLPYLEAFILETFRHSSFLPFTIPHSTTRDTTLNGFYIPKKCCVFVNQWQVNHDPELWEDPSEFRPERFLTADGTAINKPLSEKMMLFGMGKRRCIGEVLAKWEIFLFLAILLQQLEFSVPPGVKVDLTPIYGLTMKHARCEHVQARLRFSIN
Procedure, shortened: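 Luminescent demethylation readout: Luciferin-ME (100uM, equal to Km) turned over by 20nM CYP1A2 for 60 min at room temperature after NADPH regeneration addition, following 10 min compound preincubation. Normalization used 57 uM furafylline as full inhibition.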

[6] = biological target: Muscarinic acetylcholine receptor M1 (Rattus norvegicus) (UniProt P08482); assay: qHTS Assay for Antagonists of Acetylcholine Muscarinic M1 Receptor: Kinetic Measurement of Intracellular Calcium Response (AID 943); note: nearly all actives have a fitted effect of over 75% in size; note: potency is the fitted concentration of half-maximal effect
Sequence of Muscarinic acetylcholine receptor M1 (Rattus norvegicus) (P08482 whole entry, looked up): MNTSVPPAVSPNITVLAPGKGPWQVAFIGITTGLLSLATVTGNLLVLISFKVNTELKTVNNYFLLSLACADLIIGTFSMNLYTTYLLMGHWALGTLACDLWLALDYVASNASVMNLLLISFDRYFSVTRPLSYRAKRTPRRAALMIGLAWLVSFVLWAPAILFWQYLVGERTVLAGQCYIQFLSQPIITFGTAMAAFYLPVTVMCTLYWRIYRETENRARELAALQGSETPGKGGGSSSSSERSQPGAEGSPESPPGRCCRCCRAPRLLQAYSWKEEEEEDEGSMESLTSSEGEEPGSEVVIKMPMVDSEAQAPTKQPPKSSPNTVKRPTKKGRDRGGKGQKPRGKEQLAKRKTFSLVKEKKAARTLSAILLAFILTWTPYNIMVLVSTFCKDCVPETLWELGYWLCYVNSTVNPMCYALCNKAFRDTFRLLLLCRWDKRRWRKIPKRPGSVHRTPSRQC
Procedure, shortened: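 Antagonism measured as reduction of carbachol-evoked (EC80, 100 nM final) calcium flux in rat M1-CHO cells after 10 min compound exposure. Fluo-4 signal read kinetically; ratio of maximal to basal fluorescence.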

[7] = biological target: Muscarinic acetylcholine receptor M1 (Rattus norvegicus) (UniProt P08482); assay: qHTS Assay for Antagonists of Acetylcholine Muscarinic M1 Receptor: Measurement of IP-One Response (AID 944); note: nearly all actives have a fitted effect of over 75% in size; note: potency is the fitted concentration of half-maximal effect
Procedure, shortened: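 IP1 accumulation measured via TR-FRET between d2-IP1 and Eu-cryptate anti-IP1 antibody after carbachol (200 nM, EC80) stimulation for 30 min; rat M1-transfected CHO cells received compound 10 min before agonist.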

Oc1ccc2c3c1O[C@H]1[C@@H](O)CC[C@@]4(O)C(C2)N(CC2CCC2)CCC314 (stereo not given in full)
Potency [1]: inactive | Potency [2]: inactive | Potency (AA1029): inactive | Potency (CP191): inactive | Potency (CP260): inactive | Potency (CP291): inactive | Potency (CP297): inactive | Potency (CP315): inactive | Potency (CP335): inactive | Potency (DIV14): inactive | Potency (DIV17): inactive | Potency (ICS): inactive | Potency (JCK): inactive | Potency (N140): inactive | Potency (TAB165): inactive

C[C@H]1C2Cc3ccc(O)cc3[C@]1(C)CCN2CC1CC1
outcome [3]: inactive | viability change [3]: -0.82%

NNCc1cccc(O)c1
outcome [4]: inactive

CC[C@@H](CO)NC(=O)[C@H]1C=C2c3cccc4c3c(cn4C)C[C@H]2N(C)C1
Potency [5]: 15.8 µM (active)

C[C@H]1OC[C@@H](C[N+](C)(C)C)O1
outcome [4]: inactive | Potency [6]: inactive | Potency [7]: inactive

COc1cc(C=C(C#N)C#N)cc(O)c1O
Potency [5]: 12.6 µM (active) | outcome [4]: inactive | Potency [6]: inactive

CC(C)(O)C1C2OC(=O)C1[C@]1(O)C[C@H]3O[C@]34C(=O)O[C@H]2[C@]14C (stereo not given in full) (tested in a mixture with another compound)
Potency [2]: inactive | Potency (AA1029): inactive | Potency (CP191): inactive | Potency (CP260): inactive | Potency (CP291): inactive | Potency (CP297): inactive | Potency (CP315): inactive | Potency (CP335): inactive | Potency (DIV14): inactive | Potency (DIV17): inactive | Potency (ICS): inactive | Potency (JCK): inactive | Potency (N140): inactive | Potency (TAB165): inactive

CCCCN1C2CCC1CC(OC(c1ccc(F)cc1)c1ccc(F)cc1)C2 (stereo not given)
Potency [6]: 0.398 µM (active) | Potency [7]: 2.24 µM (active)

CCN(CC)C(=O)N[C@@H]1C[C@@H]2c3cccc4[nH]cc(c34)C[C@H]2N(C)C1
Potency [1]: inactive | Potency [2]: inactive

NCC#Cc1ccccc1
Potency [5]: 3.16 µM (active) | Potency [7]: inactive

CCCN(CCC)C(=O)Cc1c(-c2ccc(Cl)cc2)nc2c(Cl)cc(Cl)cn12
Potency [5]: inactive | outcome [4]: inactive | Potency [6]: inactive | Potency [7]: inactive

CC12CCC3C(CCC4=C(O)C(=O)CCC43C)C1CCC2=O (stereo not given)
outcome [3]: inactive | viability change [3]: 0.774%

CCCC[N+]1(C)C2CC(OC(=O)C(CO)c3ccccc3)CC1C1OC12 (stereo not given)
Potency [1]: inactive | Potency [2]: inactive | Potency (AA1029): inactive | Potency (CP191): inactive | Potency (CP260): inactive | Potency (CP291): inactive | Potency (CP297): inactive | Potency (CP315): inactive | Potency (CP335): inactive | Potency (DIV14): inactive | Potency (DIV17): inactive | Potency (ICS): inactive | Potency (JCK): inactive | Potency (N140): inactive | Potency (TAB165): inactive

CNC(C)[C@@H](O)c1ccc(O)cc1 (stereo not given in full)
Potency [1]: inactive | Potency (AA1029): inactive | Potency (CP191): inactive | Potency (CP260): inactive | Potency (CP291): inactive | Potency (CP297): inactive | Potency (CP315): inactive | Potency (CP335): inactive | Potency (DIV14): inactive | Potency (DIV17): inactive | Potency (ICS): inactive | Potency (JCK): inactive | Potency (N140): inactive | Potency (TAB165): inactive
